# Compound activity: PubChem BioAssay, National Center for Advancing Translational Sciences (NCATS)
# The list is not random: actives were taken first. Their share in the collection is about 0.44%.
# USP2a inh: qHTS Assay for Inhibitors of Ubiquitin-specific Protease USP2a Using CHOP2 as the Reporter; Ubiquitin carboxyl-terminal hydrolase 2 (Homo sapiens), O75604; USP2 core, Ub-CHOP2 coupled fluorogenic reporter, 485/531; Potency, µM (titrated, usually from 38.3 µM), without a hit: at the highest dose activity change, negative = inhibition, usual class: inhibitors; 330,000 compounds, 0.01% hits; AID 463254, 2010;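 note: plate controls were DMSO wells for no effect and full inhibition by NEM control for full effect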
# Target sequence (O75604 whole entry, looked up): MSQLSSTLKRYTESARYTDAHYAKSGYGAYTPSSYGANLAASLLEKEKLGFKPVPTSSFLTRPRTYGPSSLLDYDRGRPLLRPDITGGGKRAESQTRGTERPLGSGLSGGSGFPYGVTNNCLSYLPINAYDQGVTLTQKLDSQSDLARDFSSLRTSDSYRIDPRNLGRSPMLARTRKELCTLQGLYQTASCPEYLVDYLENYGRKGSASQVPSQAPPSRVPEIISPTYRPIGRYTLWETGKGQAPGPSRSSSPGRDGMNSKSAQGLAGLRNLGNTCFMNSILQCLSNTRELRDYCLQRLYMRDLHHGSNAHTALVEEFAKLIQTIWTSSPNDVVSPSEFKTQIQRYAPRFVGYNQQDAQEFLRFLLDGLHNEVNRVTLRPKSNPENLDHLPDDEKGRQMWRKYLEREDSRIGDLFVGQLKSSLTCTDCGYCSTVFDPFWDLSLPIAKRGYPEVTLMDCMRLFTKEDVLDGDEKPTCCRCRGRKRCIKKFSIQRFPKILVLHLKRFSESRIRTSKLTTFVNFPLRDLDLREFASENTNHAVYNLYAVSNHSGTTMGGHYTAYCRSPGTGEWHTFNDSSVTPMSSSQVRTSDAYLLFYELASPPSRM
#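 USP2 core (10nM final) preincubated 30min RT with compound in 20mM Tris-HCl pH 8.0, 2mM CaCl2, 2mM beta-mercaptoethanol, 0.05% CHAPS; 25nM Ub-CHOP2 plus 25nM reporter substrate added, fluorescence (Ex485/Em531) read after 60min.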
# EPAC2 antag: qHTS for Antagonist of cAMP-regulated guanine nucleotide exchange factor 2 (EPAC2): primary screen; Rap guanine nucleotide exchange factor 4 (Homo sapiens), Q8WZA2; EPAC2 GEF exchange of Rap1B-BODIPY-GDP, fluorescence; Potency, µM (series often up to 114 µM), without a hit: top-dose activity, negative = inhibition, hits mostly inhibitors; 360,000 compounds, 0.18% hits; AID 720708, 2013; note: % is set by controls: 0 for no effect and ±100 for the full control effect; nearly all actives have a fitted effect of over 45% in size
# EPAC1 antag: qHTS for Antagonist of cAMP-regulated guanine nucleotide exchange factor 3 (EPAC1): primary screen; Rap guanine nucleotide exchange factor 3 (Homo sapiens), O95398; Potency, µM (series often up to 115 µM), without a hit: at the top dose activity change, negative = inhibition, actives largely listed as inhibitors; EPAC1 GEF assay, Rap1b-BODIPY-GDP exchange fluorescence; 360,000 compounds, 0.14% hits;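 note: plate controls were vehicle for no effect and positive control for full effect; nearly all actives have a fitted effect of over 50% in size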
# EPAC1 ag: qHTS for Agonist of cAMP-regulated guanine nucleotide exchange factor 3 (EPAC1): primary screen. Rap guanine nucleotide exchange factor 3 (Homo sapiens), O95398. EPAC1 agonist qHTS, biochemical assay; response scale: 100% = response to 6.5 mM cAMP. Potency, µM (titrated, usually from 154 µM), for the others: top-dose activation, actives largely listed as activators. 360,000 compounds, 0.073% hits. AID 720707, 2013; note: nearly all actives have a fitted effect of over 60% in size
#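 Compounds were pinned as a concentration titration into mixtures of EPAC1 (100 nM), BODIPY-GDP-loaded Rap1B (250 nM) and GDP (50 uM). After 5 min at room temperature, fluorescence was followed for 30 min; activity was scaled to 6.5 mM cAMP.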
# USP1-UAF1 inh: Inhibitors of USP1/UAF1: Primary Screen. Ubiquitin carboxyl-terminal hydrolase 1 (Homo sapiens), O94782. recombinant USP1/UAF1, Ub-Rhodamine cleavage fluorescence. Potency, µM (doses to about 57.1 µM), for inactives: top-dose activity change, negative = inhibition, actives largely listed as inhibitors. 390,000 compounds, 0.23% hits. AID 743255, 2014; note: % is set by controls: 0 for no effect and ±100 for the full control effect; nearly all actives have a fitted effect of over 60% in size
#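 High-throughput fluorogenic screen: 1nM USP1/UAF1 complex, Ub-Rho substrate 150nM final, 50mM HEPES pH 7.8 with 0.5mM EDTA, 0.1 mg/ml BSA, 1mM TCEP and 0.01% Tween-20.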
# EPAC2 ag: qHTS for Agonist of cAMP-regulated guanine nucleotide exchange factor 4 (EPAC2): primary screen; AID 720711, 2013; EPAC2 activation, biochemical qHTS; response scale: 100% = 6.5 mM cAMP response; Rap guanine nucleotide exchange factor 4 (Homo sapiens), Q8WZA2; 360,000 compounds, 0.079% hits; Potency, µM (doses to about 154 µM), for inactives: top-dose activation, usual class: activators; note: nearly all actives have a fitted effect of over 50% in size
#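 Readout is BODIPY fluorescence (480 nm excitation, 540 nm emission), which falls as labeled GDP is exchanged off Rap1B. EPAC2 at 100 nM acted on 250 nM RAP1B-BODIPY-GDP with 50 uM GDP present.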
# Numbers without * were called inactive; ? = inconclusive; · = not tested or not shown; ! = not active in a repeat; [ ] = dose if it differs, or a comment. Calls come from the whole dose curve; as a rule, active = well fitted curve in the direction sought with a large enough effect; inconclusive = small, poorly fitted or top-dose-only effect, or another doubt; inactive = no such curve, though single readings can be large; an effect the other way counts as inactive or inconclusive. Potency is the fitted concentration of half-maximal effect.
SMILES,USP2a inh,EPAC2 antag,EPAC1 antag,EPAC1 ag,USP1-UAF1 inh,EPAC2 ag
COC1=CC(=O)c2c(ccc3ncnc(N)c23)C1=O,·,40µM*,40µM*,-6%,0.89µM*,-1%
CC(=O)Nc1cccc(C(=O)/C=C/c2ccc(/C=C/C(=O)c3cccc(NC(C)=O)c3)cc2)c1,0%,·,·,·,·,·
COc1cc(/C=N/NC(=O)C(Cc2c[nH]c3ccccc23)NC(=O)OCC(C)C)cc([N+](=O)[O-])c1O (stereo not given),-2%,1%,-14%,-13%,-22%,-9%
Cc1ccc(NC(=O)CN2C(=O)N/C(=C/c3ccccc3OCc3cccc(C(=O)O)c3)C2=O)cc1,-1%,?,?,6%,?,3%
CCOc1cccc(CNCCO)c1OCc1ccc(Cl)cc1Cl,3%,-7%,-13%,1%,-17%,-1%
COc1ccc2ccc3c(c2c1)N=C[C@]1(O3)N(C)c2ccccc2C1(C)C,2%,0%,?,14%,?,5%
Oc1ccc(NCc2cccc(OCc3ccccc3)c2)cc1,2%,?,32µM*,-13%,?,7%
CN(C)c1ccc(/C=C/C(=O)c2c(O)c3ccccc3oc2=O)cc1,10%,-2%,?,1%,?,21%
CCN1C(=O)c2ccccc2Sc2ccc(NC(=O)COc3ccc(Cl)cc3)cc21,·,·,·,·,-2%,·
Oc1cccc(C=Nc2cccc3ccccc23)c1O,-5%,12%,50µM*,-5%,?,12%
CCc1ccc([C@@H]2CC=C(C(=O)O)[C@H](c3ccc(C(C)(C)C)cc3)N2S(=O)(=O)c2ccc(C)cc2)cc1,?,56µM*,45µM*,-33%,?,-15%
CC(=O)Nc1cccc(C(=O)/C=C/c2ccc(N(C)C)cc2)c1,6%,40%,23%,-4%,5.6µM*,6%
Cc1ccc(C(=O)CSc2nc(-c3ccccc3)nc3c2CCCC3)cc1C,·,·,·,·,-15%,·
CSc1c(C#N)c(N)nc2sc(C(=O)c3ccc(Cl)c(Cl)c3)c(N)c12,1%,11%,-1%,100µM*,-8%,12%
Cc1ccc2cccc(NC(=O)C(C)Oc3ccc(Cl)cc3Cl)c2n1 (stereo not given),·,·,·,·,4%,·
COc1ccc(OC)c(/C=C2\SC(=S)N(Cc3cccnc3)C2=O)c1,0%,10%,4%,9%,-17%,112µM*
O=C(NCc1ccc(OC(F)(F)F)cc1)c1cccc2c1C(=O)c1ccc(N3CCCCC3)cc1S2(=O)=O,5%,202%,22%,-11%,25µM*,100µM*
COc1ccccc1CNC(=O)c1ccc(N2CCCC2)c(NC(=O)NCc2ccccc2)c1,·,·,·,·,-35%,·
CN(CC(=O)Nc1ccc(F)cc1)C(=O)COC(=O)C1CCN(c2ccc(C(F)(F)F)cn2)CC1,-2%,-17%,-16%,100µM*,-23%,0%
COc1cc(/C=C2/C(=O)NN(c3ccc(Cl)c(Cl)c3)C2=O)cc([N+](=O)[O-])c1O,-5%,-26%,?,0%,?,-4%
C=Cc1ccc(Cn2nc(-c3ccccc3)ccc2=O)cc1,-7%,22µM*,-7%,8%,-15%,3%
COc1cccc(CNC(=O)C2CCN(c3nnc(-n4c(C)ccc4C)s3)CC2)c1,·,·,·,·,1%,·
Cc1ccc(S(=O)(=O)/N=C2\C=C(Nc3cccc(C(=O)O)c3)C(=O)c3ccccc32)cc1,-7%,?,-27%,-2%,14µM*,-1%
CC(=O)Nc1cccc(C(=O)/C=C/c2ccc(F)cc2)c1,3%,-7%,79µM*,-3%,-3%,9%
CCOC(=O)CC1C(=O)NCCN1C(=O)c1cccc(C(F)(F)F)c1 (stereo not given),2%,20µM*,2%,-4%,0%,3%
SMILES,USP2a inh,EPAC2 antag,EPAC1 antag,EPAC1 ag,USP1-UAF1 inh,EPAC2 ag
COc1ccc(N(C(=O)c2ccco2)S(=O)(=O)c2cc(OC)ccc2OC)cc1,0%,-11%,-1%,6%,-14%,10µM*
O=C(O)CSc1cc(NS(=O)(=O)c2cccc([N+](=O)[O-])c2)c2ccccc2c1O,9%,?,?,24%,18µM*,112µM*
Cc1[nH][nH]c(=O)c1C(c1c(C)[nH][nH]c1=O)c1cn(Cc2cccc3ccccc23)c2ccccc12,4%,4%,89µM*,16%,14µM*,6%
Nc1nnc(CC(=O)N/N=C/c2cc([N+](=O)[O-])cc(Br)c2O)s1,1%,-1%,50µM*,-8%,-8%,-2%
COc1ccc(/C(N)=N/OC(=O)c2ccc([N+](=O)[O-])c(C)c2)cc1OC,0%,4%[57.1 µM],11%,-10%,-15%,4%
COC(=O)c1ccc(Oc2nc3c(c(=O)n(C)c(=O)n3C)n2Cc2ccc(Cl)c(Cl)c2)cc1,·,·,·,·,-6%,·
CSc1ccc(CCNC(=O)CN2C(=O)COc3ccc(S(=O)(=O)N4CCCC4)cc32)cc1,·,·,·,·,-4%,·
CCOc1ccc(NC(=NCc2ccc3c(c2)OCO3)SC2CC(=O)N(c3ccc(C(=O)O)cc3)C2=O)cc1 (stereo not given),-2%,-15%,28µM*,?,-2%,1%
COc1ccc(S(=O)(=O)N2CCN(Cc3nc4ccc(C)cc4o3)CC2)cc1,·,·,·,·,-8%,·
COc1ccc(-c2noc(N3CCC(C(=O)Nc4ccccc4Cl)CC3)n2)cc1,0%,9%,-8%,-17%,-7%,4%
COc1cc2c3nnc(-c4ccccc4)c-3cn(Cc3ccc(F)cc3)c2cc1OC,-1%,71µM*,2%,9%,-20%,30%
COc1cc(NCCCCCCN)c2ncccc2c1OC,·,-23%,-10%,8%,8.9µM*,14%
COc1ccc2c(Sc3ccccc3)c(C(=O)NCc3cc(Br)ccc3OC)[nH]c2c1,·,·,·,·,7%,·
O=C(N[C@H](Cc1ccc(Cl)cc1)C(=O)O)OCC1c2ccccc2-c2ccccc21,2%,?,50µM*,-23%,-17%,-13%
O=C(CCCN1C(=O)/C(=C\c2cccs2)SC1=S)NNC(=O)c1ccncc1,5%,0%,-5%,-4%,-7%,9%
CN(C)c1ccc(/C=C2\SC(=S)N(Nc3ncc(C(F)(F)F)cc3Cl)C2=O)cc1,10%,66%,35%,112µM*,25µM*,112µM*
Cc1ccc(Oc2ccccc2NC(=O)CSCC(=O)Nc2cc(C)on2)cc1,-7%,-7%,-13%,112µM*,-22%,4%
